Results as given in PMC9574860, “Chemical Toolkit for PARK7: Potent, Selective, and High-Throughput” (Journal of Medicinal Chemistry, 2022).
Hit rate of the full screen: of about 7,900 compounds, about 400 (5.1%) showed an effect of 50% or more. This excerpt belongs to a sample that is enriched for strong results.

molecular target: Parkinson's disease protein 7 (PARK7/DJ1) (human, UniProt Q99497); assay: primary screen, percent inhibition; read as competition with a fluorescent probe by fluorescence polarization; higher = more effect of the substance; conditions: 100 µM
Sequence (Q99497 whole entry, looked up, the tested form may be a part): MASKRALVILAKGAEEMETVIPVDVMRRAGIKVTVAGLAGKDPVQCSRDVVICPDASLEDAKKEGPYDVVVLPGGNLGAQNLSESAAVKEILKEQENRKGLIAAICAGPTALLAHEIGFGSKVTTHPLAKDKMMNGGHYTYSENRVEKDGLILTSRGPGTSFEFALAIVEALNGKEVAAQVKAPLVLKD
In short: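 Covalent fragments at 100 μM final were incubated 2 h with 0.2 μM PARK7, then 20 nM probe JYQ-107 added for a further 2 h. Fluorescence polarization read at 480/520 nm; relative FP loss versus reference controls gave remaining enzyme activity.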

Question: For CN(C)C=CC(=O)c1cc2ccccc2o1, which Inhibition % is on record?
Answer: Its Inhibition % is 0.589%.

Question: For O=C(CCl)N1c2ccccc2CCc2ccccc21, which Inhibition % is on record?
Answer: Its Inhibition % is 61%.

Question: With O=C1NC(=O)C(CS(=O)(=O)F)N1 (stereo not shown) as the molecule, how does the Inhibition % read?
Answer: The Inhibition % was 69.7%.

Question: With CC(C)CN(C1CC1)S(=O)(=O)C=Cc1ccccc1 as the molecule, how does the Inhibition % read?
Answer: The Inhibition % was 13.3%.

Question: Which Inhibition % does the source give for O=S(=O)(F)c1ccc(S(=O)(=O)Nc2cccnc2O)cc1 here?
Answer: The Inhibition % was 8.42%.

Question: For O=C(CCl)Nc1ccc2c(c1)CCC2, which Inhibition % is on record?
Answer: The Inhibition % was 57.8%.

Question: For O=[N+]([O-])c1cccc(S(=O)(=O)F)c1, which Inhibition % is on record?
Answer: Its Inhibition % is 99.2%.

Question: Which Inhibition % does the source give for CCc1nc(C)cn1S(=O)(=O)c1cc(Cl)ccc1OC here?
Answer: The Inhibition % was 5.69%.

Question: C=CC(=O)N1CCC2(CCOCC2)CC1 was tested. Which Inhibition % did it give?
Answer: The Inhibition % was 5.66%.

Question: How did the Inhibition % turn out when C=CC(=O)NC1CCc2cn(C(C)C)nc2C1 (stereo not shown) was run?
Answer: Its Inhibition % is 11.9%.

Question: How did the Inhibition % turn out when O=C(O)c1ccnnc1S was run?
Answer: Its Inhibition % is 83.3%.

Question: With N#Cc1ccc(NC(=O)CCl)cc1Cl as the molecule, how does the Inhibition % read?
Answer: The Inhibition % was 29.1%.

Question: C=CC(=O)N1CCN(C(=O)OCC(C)C)CC1 was tested. Which Inhibition % did it give?
Answer: Its Inhibition % is 11.5%.

Question: How did the Inhibition % turn out when N#CN(Cc1ccc(C(N)=O)cc1)c1ccc(F)cc1 was run?
Answer: The Inhibition % was 3.09%.

Question: For Cc1ccnc(S)n1.Cl, which Inhibition % is on record?
Answer: Its Inhibition % is 5.09%.

Question: For COc1ccc(NS(=O)(=O)c2ccc(S(=O)(=O)F)cc2)cn1, which Inhibition % is on record?
Answer: Its Inhibition % is 100%.

Question: For CC1(C)OB(c2ccc(N)c(O)c2)OC1(C)C, which Inhibition % is on record?
Answer: The Inhibition % was 92.7%.

Question: For C=CC(=O)N1CCC(c2nccn2C)C1 (stereo not shown), which Inhibition % is on record?
Answer: The Inhibition % was 5.02%.

Question: Which Inhibition % does the source give for N#Cc1cnc(OCC(F)(F)F)cn1 here?
Answer: Its Inhibition % is 4.9%.

Question: How did the Inhibition % turn out when Cn1ccnc1C(=O)CCl was run?
Answer: Its Inhibition % is 32.3%.

Question: For O=S(=O)(C=Cc1ccccc1)NCc1cccnc1, which Inhibition % is on record?
Answer: The Inhibition % was 15.5%.

Question: How did the Inhibition % turn out when O=C(CCCl)N1CCN(c2ncccn2)CC1 was run?
Answer: Its Inhibition % is 3.8%.

Question: For O=c1[nH]c(Cc2ccncc2)no1, which Inhibition % is on record?
Answer: The Inhibition % was 6.48%.

Question: With C=CC(=O)N1CCS(=O)(=O)c2ccccc2C1 as the molecule, how does the Inhibition % read?
Answer: The Inhibition % was 7.33%.

Question: Which Inhibition % does the source give for CCN(C(=O)Cn1c(S)nc2ccccc2c1=O)C1CC1 here?
Answer: Its Inhibition % is 0.694%.

Question: Which Inhibition % does the source give for N#Cc1nc(N2CC[C@H](O)C2)ccc1Cl here?
Answer: Its Inhibition % is 9.73%.

Question: ClCCCc1cccnc1 was tested. Which Inhibition % did it give?
Answer: Its Inhibition % is 7.37%.

Question: Which Inhibition % does the source give for COC(=O)c1ccc(CS(=O)(=O)F)cc1 here?
Answer: The Inhibition % was 7.95%.

Question: With CC(C)C(=O)Nc1ccc(CNC(=O)n2ccnc2)cc1 as the molecule, how does the Inhibition % read?
Answer: The Inhibition % was 0.0136%.

Question: C=CC(=O)NC1CCc2nnc(CC)n2C1 (stereo not shown) was tested. Which Inhibition % did it give?
Answer: The Inhibition % was 7.66%.

Question: How did the Inhibition % turn out when CN(Cc1cccnc1)C(=O)n1ccnc1 was run?
Answer: The Inhibition % was 10.8%.

Question: Which Inhibition % does the source give for O=C(CCl)Nc1cc2c(cc1[N+](=O)[O-])OCCCO2 here?
Answer: The Inhibition % was 3.15%.

Question: With CN(C)C(=O)c1ccc(B2OC(C)(C)C(C)(C)O2)c(Cl)c1 as the molecule, how does the Inhibition % read?
Answer: The Inhibition % was 2.75%.

Question: Which Inhibition % does the source give for CC(=O)NC(C)c1ccc(C(=O)CCl)cc1 (stereo not shown) here?
Answer: Its Inhibition % is 38.2%.
